Where two headings read alike, the source gives them in different places.
Columns and labels:
Parameters in all cases: species or system human, MV4-11 + K-562 + COLO205 + SK-N-BE2 + OVCAR-8
ATM = details: read-out: apparent Kd; compound concentrations:100 nM and 1000 nM (sheet 'Samples'); n = 1
GAK = details: read-out: apparent Kd; compound concentrations:100 nM and 1000 nM (sheet 'Samples'); n = 1
MAPK10 = details: read-out: apparent Kd; compound concentrations:100 nM and 1000 nM (sheet 'Samples'); n = 1
MTOR = details: read-out: apparent Kd; compound concentrations:100 nM and 1000 nM (sheet 'Samples'); n = 1
MYLK3 = details: read-out: apparent Kd; compound concentrations:100 nM and 1000 nM (sheet 'Samples'); n = 1
PIK3CA = details: read-out: apparent Kd; compound concentrations:100 nM and 1000 nM (sheet 'Samples'); n = 1
PLK4 = details: read-out: apparent Kd, n = 1
PRKACG = details: read-out: apparent Kd; compound concentrations:100 nM and 1000 nM (sheet 'Samples'); n = 1
PRKAG1 = details: read-out: apparent Kd; compound concentrations:100 nM and 1000 nM (sheet 'Samples'); n = 1
PRKAG2 = details: read-out: apparent Kd; compound concentrations:100 nM and 1000 nM (sheet 'Samples'); n = 1
SIK2 = details: read-out: apparent Kd; compound concentrations:100 nM and 1000 nM (sheet 'Samples'); n = 1
TNIK = details: read-out: apparent Kd; compound concentrations:100 nM and 1000 nM (sheet 'Samples'); n = 1
AKT2 = details: read-out: apparent Kd; compound concentrations: 100 nM and 1000 nM (sheet 'Samples'), CATDS: 0.30677432174967101; n = 1
CDK6 = details: read-out: apparent Kd, compound concentrations: 100 nM and 1000 nM (sheet 'Samples'), n = 1
MAPKAPK2 = details: read-out: apparent Kd; compound concentrations: 100 nM and 1000 nM (sheet 'Samples'), CATDS: 0.38970586087063103; n = 1
AURKA = details: read-out: apparent Kd; compound concentrations: 100 nM and 1000 nM (sheet 'Samples'), CATDS: 7.2357375689978506E-2; n = 1
AURKB = details: read-out: apparent Kd; compound concentrations: 100 nM and 1000 nM (sheet 'Samples'), CATDS: 8.33802174361232E-2; n = 1
BTK = details: read-out: apparent Kd; compound concentrations: 100 nM and 1000 nM (sheet 'Samples'), CATDS: 2.7906188232160099E-2; n = 1
DDR1 = details: read-out: apparent Kd; compound concentrations: 100 nM and 1000 nM (sheet 'Samples'), CATDS: 3.3765649508464002E-2; n = 1
DDR2 = details: read-out: apparent Kd; compound concentrations: 100 nM and 1000 nM (sheet 'Samples'), CATDS: 2.4811754642975199E-2; n = 1
EPHA1 = details: read-out: apparent Kd; compound concentrations: 100 nM and 1000 nM (sheet 'Samples'), CATDS: 5.8966427250755599E-2; n = 1
EPHA2 = details: read-out: apparent Kd; compound concentrations: 100 nM and 1000 nM (sheet 'Samples'), CATDS: 2.87381973097037E-2; n = 1
EPHA5 = details: read-out: apparent Kd; compound concentrations: 100 nM and 1000 nM (sheet 'Samples'), CATDS: 2.6468271871748401E-2; n = 1
EPHA7 = details: read-out: apparent Kd; compound concentrations: 100 nM and 1000 nM (sheet 'Samples'), CATDS: 2.4521911619802599E-2; n = 1
EPHB1 = details: read-out: apparent Kd; compound concentrations: 100 nM and 1000 nM (sheet 'Samples'), CATDS: 4.12835328689228E-2; n = 1
EPHB3 = details: read-out: apparent Kd; compound concentrations: 100 nM and 1000 nM (sheet 'Samples'), CATDS: 2.2990547954998001E-2; n = 1
EPHB4 = details: read-out: apparent Kd; compound concentrations: 100 nM and 1000 nM (sheet 'Samples'), CATDS: 2.6241533264211699E-2; n = 1
EPHB6 = details: read-out: apparent Kd; compound concentrations: 100 nM and 1000 nM (sheet 'Samples'), CATDS: 2.2781408813982901E-2; n = 1
FGFR1 = details: read-out: apparent Kd; compound concentrations: 100 nM and 1000 nM (sheet 'Samples'), CATDS: 3.1616918928168397E-2; n = 1
FLT4 = details: read-out: apparent Kd; compound concentrations: 100 nM and 1000 nM (sheet 'Samples'), CATDS: 7.7146870041813295E-2; n = 1
GSK3A = details: read-out: apparent Kd; compound concentrations: 100 nM and 1000 nM (sheet 'Samples'), CATDS: 2.5407151234935001E-2; n = 1
GSK3B = details: read-out: apparent Kd; compound concentrations: 100 nM and 1000 nM (sheet 'Samples'), CATDS: 2.45501369034281E-2; n = 1
IRAK1 = details: read-out: apparent Kd; compound concentrations: 100 nM and 1000 nM (sheet 'Samples'), CATDS: 2.4333511791148201E-2; n = 1
MAP3K5 = details: read-out: apparent Kd; compound concentrations: 100 nM and 1000 nM (sheet 'Samples'), CATDS: 2.5132787541446201E-2; n = 1
MAP3K6 = details: read-out: apparent Kd; compound concentrations: 100 nM and 1000 nM (sheet 'Samples'), CATDS: 2.24428147169137E-2; n = 1
PAK4 = details: read-out: apparent Kd; compound concentrations: 100 nM and 1000 nM (sheet 'Samples'), CATDS: 2.7893369435470699E-2; n = 1
PDGFRB = details: read-out: apparent Kd; compound concentrations: 100 nM and 1000 nM (sheet 'Samples'), CATDS: 2.3035756841704998E-2; n = 1
PTK2 = details: read-out: apparent Kd; compound concentrations: 100 nM and 1000 nM (sheet 'Samples'), CATDS: 0.104516847999243; n = 1
RET = details: read-out: apparent Kd; compound concentrations: 100 nM and 1000 nM (sheet 'Samples'), CATDS: 0.104878429822753; n = 1
SLK = details: read-out: apparent Kd; compound concentrations: 100 nM and 1000 nM (sheet 'Samples'), CATDS: 2.57372154872102E-2; n = 1
STK10 = details: read-out: apparent Kd; compound concentrations: 100 nM and 1000 nM (sheet 'Samples'), CATDS: 4.1679333810588297E-2; n = 1
TEC = details: read-out: apparent Kd; compound concentrations: 100 nM and 1000 nM (sheet 'Samples'), CATDS: 3.46380925591862E-2; n = 1
TGFBR1 = details: read-out: apparent Kd; compound concentrations: 100 nM and 1000 nM (sheet 'Samples'), CATDS: 3.4751131583425202E-2; n = 1
TNK1 = details: read-out: apparent Kd; compound concentrations: 100 nM and 1000 nM (sheet 'Samples'), CATDS: 3.18258683294073E-2; n = 1

## COc1ccc2[nH]c3c4[nH]c5ccc(OC)cc5c4c4c(c3c2c1)C(=O)NC4=O [GW296115X]
ATM
  potency estimated from few doses: 204 nM
GAK
  potency estimated from few doses: 543 nM
MAPK10
  potency estimated from few doses: 1050 nM
MTOR
  potency estimated from few doses: 741 nM
MYLK3
  potency estimated from few doses: 834 nM
PIK3CA
  potency estimated from few doses: 254 nM
PLK4; compound concentrations:100 nM and 1000 nM (sheet 'Samples')
  potency estimated from few doses: 581 nM
PRKACG
  potency estimated from few doses: 655 nM
PRKAG1
  potency estimated from few doses: 1550 nM
PRKAG2
  potency estimated from few doses: 1670 nM
SIK2
  potency estimated from few doses: 923 nM
TNIK
  potency estimated from few doses: 1700 nM

## N#Cc1c(NC(=O)c2ccccc2F)sc2c1CCCC2 [GW572738X]
AKT2
  potency estimated from few doses: 2340 nM
CDK6; CATDS: 0.31503634964043797
  potency estimated from few doses: 2200 nM
MAPKAPK2
  potency estimated from few doses: 1460 nM

## CC(=O)Nc1ccc2c(c1)C(c1ccccc1Cl)=Nc1c(n[nH]c1C)N2 [RO0281752-000]
AURKA
  potency estimated from few doses: 151 nM
AURKB
  potency estimated from few doses: 121 nM
BTK
  potency estimated from few doses: 1080 nM
CDK6; CATDS: 2.6039683989772199E-2
  potency estimated from few doses: 1320 nM
DDR1
  potency estimated from few doses: 658 nM
DDR2
  potency estimated from few doses: 1540 nM
EPHA1
  potency estimated from few doses: 213 nM
EPHA2
  potency estimated from few doses: 992 nM
EPHA5
  potency estimated from few doses: 1260 nM
EPHA7
  potency estimated from few doses: 1600 nM
EPHB1
  potency estimated from few doses: 421 nM
EPHB3
  potency estimated from few doses: 2020 nM
EPHB4
  potency estimated from few doses: 1290 nM
EPHB6
  potency estimated from few doses: 2090 nM
FGFR1
  potency estimated from few doses: 772 nM
FLT4
  potency estimated from few doses: 136 nM
GSK3A
  potency estimated from few doses: 1430 nM
GSK3B
  potency estimated from few doses: 1600 nM
IRAK1
  potency estimated from few doses: 1650 nM
MAP3K5
  potency estimated from few doses: 1480 nM
MAP3K6
  potency estimated from few doses: 2220 nM
PAK4
  potency estimated from few doses: 1080 nM
PDGFRB
  potency estimated from few doses: 2000 nM
PLK4; compound concentrations: 100 nM and 1000 nM (sheet 'Samples'), CATDS: 9.4443768096787298E-2
  potency estimated from few doses: 100 nM
PTK2
  potency estimated from few doses: 86.4 nM
RET
  potency estimated from few doses: 86 nM
SLK
  potency estimated from few doses: 1370 nM
STK10
  potency estimated from few doses: 413 nM
TEC
  potency estimated from few doses: 620 nM
TGFBR1
  potency estimated from few doses: 615 nM
TNK1
  potency estimated from few doses: 760 nM
